The values below come from article PMC7862700, “An all-to-all approach to the identification of sequence-specific readers for epigenetic DNA modifications on cytosine”.

Common to all, as to assay: DAPPL (digital affinity profiling via proximity ligation, sequencing); 10 mM Tris-HCl pH 7.5, 50 mM NaCl, 1 mM DTT, 4% glycerol, room temperature, 30 min; GST-TFs on glutathione beads, 16-mer random dsDNA library, 0.1% formaldehyde crosslink after washing; high values mean tight binding
For assay [1], the target named is T1, FEV (Homo sapiens, UniProt Q99581 1-238).
T1 sequence: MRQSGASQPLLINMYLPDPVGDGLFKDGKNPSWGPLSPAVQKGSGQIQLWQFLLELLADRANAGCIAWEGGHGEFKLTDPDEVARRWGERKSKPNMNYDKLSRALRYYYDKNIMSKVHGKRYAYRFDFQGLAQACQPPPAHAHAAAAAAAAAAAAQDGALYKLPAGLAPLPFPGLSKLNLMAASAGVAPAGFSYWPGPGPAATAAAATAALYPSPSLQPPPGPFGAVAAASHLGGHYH
Conditions: protein: recombinant; tags: N-terminal GST; dsDNA, one strand shown. The procedure, abridged: (§1)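 GST fusions of human transcription factors were expressed in yeast and captured with glutathione beads. Once given DNA barcodes and pooled alongside a tag-only sample, they were incubated for 30 min at room temperature with 200 nmole of a random double-stranded 16-mer DNA library in Tris/NaCl/DTT/glycerol buffer, then washed, crosslinked (0.1% formaldehyde), proximity-ligated, PCR-amplified and sequenced on an Illumina NextSeq500. The binding signal of each hexamer is its read frequency for a factor divided by its frequency for the tag-only sample.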

The target of assay [2] is ETV5 (Homo sapiens, UniProt P41161 1-510). The conditions noted are these: protein: recombinant; tags: N-terminal GST; dsDNA, one strand shown. Summed up:
as §1

Assay [3] concerns the target HSF1 (Homo sapiens, UniProt Q00613 1-529). The conditions noted are these: protein: recombinant; tags: N-terminal GST; chain copies: 3; dsDNA, one strand shown. Summed up: as §1
In assay [4] the target is T2, SPIC (Homo sapiens, UniProt Q8N5J4 1-248).
T2 sequence: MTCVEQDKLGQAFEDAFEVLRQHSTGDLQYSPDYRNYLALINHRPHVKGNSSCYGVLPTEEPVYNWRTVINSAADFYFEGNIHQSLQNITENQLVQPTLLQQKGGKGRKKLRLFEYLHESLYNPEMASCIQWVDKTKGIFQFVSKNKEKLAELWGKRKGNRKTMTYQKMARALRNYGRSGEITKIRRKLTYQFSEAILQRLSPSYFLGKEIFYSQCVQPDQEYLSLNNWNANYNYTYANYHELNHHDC
Conditions: protein: recombinant; tags: N-terminal GST; dsDNA, one strand shown. The procedure, abridged: as §1

Assay [5] addresses ELF4 (Homo sapiens, UniProt Q99607 1-663). The conditions noted are these: protein: recombinant; tags: N-terminal GST; dsDNA, one strand shown. Summed up:
as §1

In assay [6] the target is T3, ELK4 (Homo sapiens, UniProt P28324-2 1-405).
T3 sequence: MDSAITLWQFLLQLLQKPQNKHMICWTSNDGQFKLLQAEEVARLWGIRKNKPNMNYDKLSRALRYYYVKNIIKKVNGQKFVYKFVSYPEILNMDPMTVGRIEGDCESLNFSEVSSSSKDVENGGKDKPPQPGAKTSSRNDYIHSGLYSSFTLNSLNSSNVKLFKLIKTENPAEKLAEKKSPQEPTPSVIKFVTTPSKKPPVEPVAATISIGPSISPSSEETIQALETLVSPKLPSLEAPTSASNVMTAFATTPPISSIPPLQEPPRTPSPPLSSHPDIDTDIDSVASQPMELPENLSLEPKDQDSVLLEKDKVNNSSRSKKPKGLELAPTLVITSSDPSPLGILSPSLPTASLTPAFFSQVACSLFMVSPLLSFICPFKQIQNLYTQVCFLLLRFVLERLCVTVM
Conditions: protein: recombinant; tags: N-terminal GST; dsDNA, one strand shown. The procedure, abridged:
as §1

The target in assay [7] is T4, ETV2 (Homo sapiens, UniProt O00321 1-342).
T4 sequence: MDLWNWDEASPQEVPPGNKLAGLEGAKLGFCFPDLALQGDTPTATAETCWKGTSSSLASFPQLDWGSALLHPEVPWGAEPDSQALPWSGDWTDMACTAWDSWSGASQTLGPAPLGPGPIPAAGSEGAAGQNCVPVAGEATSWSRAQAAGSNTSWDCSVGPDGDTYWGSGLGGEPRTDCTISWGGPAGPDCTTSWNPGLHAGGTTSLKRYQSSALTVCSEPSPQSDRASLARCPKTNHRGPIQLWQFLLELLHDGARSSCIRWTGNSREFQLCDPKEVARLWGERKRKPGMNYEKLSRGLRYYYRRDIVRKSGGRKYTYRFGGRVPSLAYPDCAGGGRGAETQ
The conditions noted are these: protein: recombinant; tags: N-terminal GST; dsDNA, one strand shown. The procedure, abridged: as §1

For assay [8], the target named is T5, ELF3 (Homo sapiens, UniProt P78545 1-371).
T5 sequence: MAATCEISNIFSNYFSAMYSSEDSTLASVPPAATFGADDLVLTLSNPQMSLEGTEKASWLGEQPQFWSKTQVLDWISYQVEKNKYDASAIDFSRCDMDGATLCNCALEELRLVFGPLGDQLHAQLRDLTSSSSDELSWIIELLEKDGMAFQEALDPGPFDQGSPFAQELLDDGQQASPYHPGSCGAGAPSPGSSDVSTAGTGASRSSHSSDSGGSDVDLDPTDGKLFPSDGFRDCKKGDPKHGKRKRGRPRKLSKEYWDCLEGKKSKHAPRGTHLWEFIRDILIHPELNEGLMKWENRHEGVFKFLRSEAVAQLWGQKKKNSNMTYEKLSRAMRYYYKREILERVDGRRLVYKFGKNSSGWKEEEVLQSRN
The conditions noted are these: protein: recombinant; tags: N-terminal GST; dsDNA, one strand shown. The procedure, abridged:
as §1

The target of assay [9] is CRX (Homo sapiens, UniProt O43186 1-299). The conditions noted are these: protein: recombinant; tags: N-terminal GST; dsDNA, one strand shown. The procedure, abridged:
as §1

Assay [10] deals with ETV1 (Homo sapiens, UniProt P50549 1-477). The conditions noted are these: protein: recombinant; tags: N-terminal GST; dsDNA, one strand shown. The procedure, abridged:
as §1

ETV5, sequence (P41161 whole entry): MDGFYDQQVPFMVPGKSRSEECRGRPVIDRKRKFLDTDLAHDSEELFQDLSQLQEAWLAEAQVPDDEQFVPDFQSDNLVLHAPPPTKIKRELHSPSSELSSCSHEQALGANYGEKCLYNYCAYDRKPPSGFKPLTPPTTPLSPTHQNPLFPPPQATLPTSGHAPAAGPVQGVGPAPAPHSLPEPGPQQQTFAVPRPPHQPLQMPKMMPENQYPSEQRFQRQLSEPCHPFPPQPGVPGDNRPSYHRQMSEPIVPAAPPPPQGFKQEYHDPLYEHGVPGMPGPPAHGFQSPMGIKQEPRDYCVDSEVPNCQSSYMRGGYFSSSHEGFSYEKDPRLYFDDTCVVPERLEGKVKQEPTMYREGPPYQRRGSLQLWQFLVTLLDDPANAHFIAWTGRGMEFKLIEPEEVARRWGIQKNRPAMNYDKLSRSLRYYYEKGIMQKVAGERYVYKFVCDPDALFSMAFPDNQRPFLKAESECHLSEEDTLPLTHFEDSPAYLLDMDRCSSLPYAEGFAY
ELF4, sequence (Q99607 whole entry): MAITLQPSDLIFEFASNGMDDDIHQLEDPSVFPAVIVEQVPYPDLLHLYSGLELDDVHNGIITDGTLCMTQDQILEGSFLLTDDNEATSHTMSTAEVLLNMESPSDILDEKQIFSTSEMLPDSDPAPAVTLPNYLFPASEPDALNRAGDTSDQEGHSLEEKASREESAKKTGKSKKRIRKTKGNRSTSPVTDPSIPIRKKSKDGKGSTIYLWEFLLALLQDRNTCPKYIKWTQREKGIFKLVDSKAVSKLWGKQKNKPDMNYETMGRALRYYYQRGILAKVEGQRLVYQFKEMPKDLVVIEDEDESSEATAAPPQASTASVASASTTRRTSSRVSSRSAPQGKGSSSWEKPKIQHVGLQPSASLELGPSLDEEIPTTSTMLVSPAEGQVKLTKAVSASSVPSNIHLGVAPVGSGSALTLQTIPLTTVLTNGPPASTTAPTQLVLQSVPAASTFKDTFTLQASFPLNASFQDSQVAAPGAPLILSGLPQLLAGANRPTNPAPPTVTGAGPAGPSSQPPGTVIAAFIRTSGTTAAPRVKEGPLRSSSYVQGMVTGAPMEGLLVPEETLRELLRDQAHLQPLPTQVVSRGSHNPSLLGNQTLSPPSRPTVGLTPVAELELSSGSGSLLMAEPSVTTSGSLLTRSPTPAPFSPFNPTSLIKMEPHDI
ETV1, sequence (P50549 whole entry): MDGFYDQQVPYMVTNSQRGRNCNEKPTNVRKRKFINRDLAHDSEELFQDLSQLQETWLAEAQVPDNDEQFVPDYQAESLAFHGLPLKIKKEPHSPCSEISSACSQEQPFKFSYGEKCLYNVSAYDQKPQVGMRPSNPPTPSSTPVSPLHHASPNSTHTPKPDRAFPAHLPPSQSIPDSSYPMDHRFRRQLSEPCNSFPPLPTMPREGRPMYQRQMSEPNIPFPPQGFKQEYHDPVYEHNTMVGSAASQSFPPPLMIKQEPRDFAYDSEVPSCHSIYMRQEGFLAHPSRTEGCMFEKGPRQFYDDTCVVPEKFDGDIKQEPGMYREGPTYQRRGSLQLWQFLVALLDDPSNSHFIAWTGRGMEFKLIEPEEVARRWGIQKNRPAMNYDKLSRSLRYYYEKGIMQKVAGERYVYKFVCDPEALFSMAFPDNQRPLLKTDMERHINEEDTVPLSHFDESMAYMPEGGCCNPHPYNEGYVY
CRX, sequence (O43186 whole entry): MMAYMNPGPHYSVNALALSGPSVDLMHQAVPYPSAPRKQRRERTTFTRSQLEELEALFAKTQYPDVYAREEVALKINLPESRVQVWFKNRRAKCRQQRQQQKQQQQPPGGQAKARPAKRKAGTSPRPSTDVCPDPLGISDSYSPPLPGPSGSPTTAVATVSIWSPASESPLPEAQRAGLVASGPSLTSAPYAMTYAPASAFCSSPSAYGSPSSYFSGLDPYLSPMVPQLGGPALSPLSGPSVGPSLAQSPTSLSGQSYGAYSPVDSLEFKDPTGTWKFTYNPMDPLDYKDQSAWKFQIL
HSF1, sequence (Q00613 whole entry): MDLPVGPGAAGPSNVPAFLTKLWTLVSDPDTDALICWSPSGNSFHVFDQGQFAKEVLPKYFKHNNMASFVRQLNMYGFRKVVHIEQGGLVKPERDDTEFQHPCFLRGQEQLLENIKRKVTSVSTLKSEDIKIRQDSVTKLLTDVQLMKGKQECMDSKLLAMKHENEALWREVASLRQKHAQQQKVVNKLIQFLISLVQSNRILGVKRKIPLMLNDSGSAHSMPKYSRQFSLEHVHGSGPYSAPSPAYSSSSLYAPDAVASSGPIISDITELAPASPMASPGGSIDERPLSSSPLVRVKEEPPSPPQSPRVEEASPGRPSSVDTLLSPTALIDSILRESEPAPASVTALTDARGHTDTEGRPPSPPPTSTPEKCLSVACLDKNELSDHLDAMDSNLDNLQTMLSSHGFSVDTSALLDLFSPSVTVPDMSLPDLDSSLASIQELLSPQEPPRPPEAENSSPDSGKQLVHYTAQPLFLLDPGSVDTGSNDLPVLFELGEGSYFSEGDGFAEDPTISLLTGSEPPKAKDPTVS

As for CCTAGC, the binding signal in [1] was 1.18 fold enrichment (6-mer frequency, TF over GST control); in assay [2] it was 1.15 fold enrichment (6-mer frequency, TF over GST control); in [3], 1.17 fold enrichment (6-mer frequency, TF over GST control); in [4] it was 1.17 fold enrichment (6-mer frequency, TF over GST control); in assay [5] it was 1.16 fold enrichment (6-mer frequency, TF over GST control); in assay [6] it was 1.13 fold enrichment (6-mer frequency, TF over GST control). The binding signal in assay [7] was 1.13 fold enrichment (6-mer frequency, TF over GST control); in [8], 1.12 fold enrichment (6-mer frequency, TF over GST control); in assay [9], 1.02 fold enrichment (6-mer frequency, TF over GST control); in assay [10], 1.13 fold enrichment (6-mer frequency, TF over GST control).
Consider CTAGCA, for which the binding signal was 1.27 fold enrichment (6-mer frequency, TF over GST control) in assay [1]; 1.25 fold enrichment (6-mer frequency, TF over GST control) in assay [2]; 2.11 fold enrichment (6-mer frequency, TF over GST control) in assay [3]; 1.11 fold enrichment (6-mer frequency, TF over GST control) in [4]; 1.3 fold enrichment (6-mer frequency, TF over GST control) in assay [5]; 1.25 fold enrichment (6-mer frequency, TF over GST control) in [6]. Further, the binding signal in assay [7] was 1.35 fold enrichment (6-mer frequency, TF over GST control); in assay [8], 1.21 fold enrichment (6-mer frequency, TF over GST control); in [9], 1.34 fold enrichment (6-mer frequency, TF over GST control); in assay [10], 1.24 fold enrichment (6-mer frequency, TF over GST control).
Take TTAACA: the binding signal in assay [1] was 1.13 fold enrichment (6-mer frequency, TF over GST control); in assay [2], 1.14 fold enrichment (6-mer frequency, TF over GST control); in assay [3] it was 1.65 fold enrichment (6-mer frequency, TF over GST control); in [4], 1.14 fold enrichment (6-mer frequency, TF over GST control); in assay [5] it was 1.18 fold enrichment (6-mer frequency, TF over GST control); in [6], 1.28 fold enrichment (6-mer frequency, TF over GST control). Also, the binding signal in assay [7] was 1.23 fold enrichment (6-mer frequency, TF over GST control); in [8] it was 1.22 fold enrichment (6-mer frequency, TF over GST control); in [9] it was 2.34 fold enrichment (6-mer frequency, TF over GST control); in assay [10], 1.23 fold enrichment (6-mer frequency, TF over GST control).
On to GCTCCG, for which the binding signal in assay [1] was 1.42 fold enrichment (6-mer frequency, TF over GST control); in assay [2], 1.33 fold enrichment (6-mer frequency, TF over GST control); in assay [3] it was 1.2 fold enrichment (6-mer frequency, TF over GST control); in assay [4] it was 1.54 fold enrichment (6-mer frequency, TF over GST control); in assay [5], 1.39 fold enrichment (6-mer frequency, TF over GST control); in [6], 1.33 fold enrichment (6-mer frequency, TF over GST control). For the same sequence, the binding signal is 1.32 fold enrichment (6-mer frequency, TF over GST control) in [7]; 1.32 fold enrichment (6-mer frequency, TF over GST control) in [8]; 1.07 fold enrichment (6-mer frequency, TF over GST control) in assay [9]; 1.27 fold enrichment (6-mer frequency, TF over GST control) in assay [10].
Turning to TTCCTA, the binding signal in assay [1] was 1.62 fold enrichment (6-mer frequency, TF over GST control); in assay [2] it was 1.79 fold enrichment (6-mer frequency, TF over GST control); in assay [3], 1.59 fold enrichment (6-mer frequency, TF over GST control); in assay [4], 1.67 fold enrichment (6-mer frequency, TF over GST control); in assay [5], 1.57 fold enrichment (6-mer frequency, TF over GST control); in assay [6], 1.52 fold enrichment (6-mer frequency, TF over GST control). The binding signal in assay [7] is 1.77 fold enrichment (6-mer frequency, TF over GST control); in [8], 1.84 fold enrichment (6-mer frequency, TF over GST control); in assay [9], 1.47 fold enrichment (6-mer frequency, TF over GST control); in [10], 1.72 fold enrichment (6-mer frequency, TF over GST control).
In the case of TTTCTA, the binding signal was 1.34 fold enrichment (6-mer frequency, TF over GST control) in assay [1]; 1.37 fold enrichment (6-mer frequency, TF over GST control) in assay [2]; 3.01 fold enrichment (6-mer frequency, TF over GST control) in [3]; 1.52 fold enrichment (6-mer frequency, TF over GST control) in [4]; 1.33 fold enrichment (6-mer frequency, TF over GST control) in assay [5]; 1.34 fold enrichment (6-mer frequency, TF over GST control) in [6]. The binding signal in [7] is 1.27 fold enrichment (6-mer frequency, TF over GST control); in [8] it was 1.36 fold enrichment (6-mer frequency, TF over GST control); in [9] it was 1.97 fold enrichment (6-mer frequency, TF over GST control); in assay [10], 1.47 fold enrichment (6-mer frequency, TF over GST control).
As to TGTCTT, the binding signal in assay [1] is 1.27 fold enrichment (6-mer frequency, TF over GST control); in assay [2], 1.24 fold enrichment (6-mer frequency, TF over GST control); in [3], 1.13 fold enrichment (6-mer frequency, TF over GST control); in [4], 1.39 fold enrichment (6-mer frequency, TF over GST control); in assay [5] it was 1.19 fold enrichment (6-mer frequency, TF over GST control); in assay [6], 1.17 fold enrichment (6-mer frequency, TF over GST control). The binding signal in [7] is 1.18 fold enrichment (6-mer frequency, TF over GST control); in assay [8], 1.25 fold enrichment (6-mer frequency, TF over GST control); in assay [9], 1.3 fold enrichment (6-mer frequency, TF over GST control); in assay [10], 1.24 fold enrichment (6-mer frequency, TF over GST control).
As for TTAACT, the binding signal in assay [1] is 1.25 fold enrichment (6-mer frequency, TF over GST control); in assay [2] it was 1.2 fold enrichment (6-mer frequency, TF over GST control); in assay [3] it was 1.79 fold enrichment (6-mer frequency, TF over GST control); in [4], 1.36 fold enrichment (6-mer frequency, TF over GST control); in assay [5] it was 1.23 fold enrichment (6-mer frequency, TF over GST control); in assay [6] it was 1.2 fold enrichment (6-mer frequency, TF over GST control). Also, the binding signal is 1.17 fold enrichment (6-mer frequency, TF over GST control) in assay [7]; 1.21 fold enrichment (6-mer frequency, TF over GST control) in assay [8]; 2.72 fold enrichment (6-mer frequency, TF over GST control) in assay [9]; 1.16 fold enrichment (6-mer frequency, TF over GST control) in [10].
